Assay results as given in PubChem BioAssay (NCATS).
Results filed as inconclusive are left out. A call without a number means that no potency is given here. Active and inactive are the calls of the source. Calls come from the whole dose curve; as a rule, active = well fitted curve in the direction sought with a large enough effect; inconclusive = small, poorly fitted or top-dose-only effect, or another doubt; inactive = no such curve, though single readings can be large; an effect the other way counts as inactive or inconclusive.
Potency is the fitted concentration of half-maximal effect.

Assay: Quantitative high throughput screen for delayed death inhibitors of the malarial parasite plastid, 96 hour incubation (AID 488745); note: nearly all actives have a fitted effect of over 70% in size
Conditions: Plasmodium falciparum growth; series mostly up to 28.7 µM
How it was run: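 Growth of reporter-bearing P. falciparum in red cells is measured after 96 h with compound, covering two erythrocytic cycles. Luminescence from the integrated luciferase serves as the growth signal.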
For `Nc1ccc(S(=O)(=O)Nc2ccnn2-c2ccccc2)cc1`, the Potency was “inactive”.
For `O=c1[nH]cnc2[nH]ncc12`, the Potency was “inactive”.
In the case of `Cc1[nH]c(=O)c(C#N)cc1-c1ccc2nccn2c1`, the Potency is reported as “inactive”.
In the case of `Cc1cn[nH]c1`, the Potency is reported as “inactive”.
For `N[C@@H]1CONC1=O`, the Potency was “inactive”.
In the case of `Cc1ccc(N(CC2=NCCN2)c2cccc(O)c2)cc1`, the Potency is reported as “inactive”.
With `CCN(CC)CCCC(C)Nc1ccnc2cc(Cl)ccc12` (centres undefined) the Potency was 262 nM (active).
With `CNC[C@H](O)c1cccc(O)c1` the Potency was “inactive”.
With `NC[C@H](O)c1ccc(O)c(O)c1` the Potency was “inactive”.
In the case of `Cc1[nH]c(=O)c(C#N)cc1-c1ccncc1`, the Potency is reported as “inactive”.
With `NC(=O)c1cnccn1` the Potency was “inactive”.
With `CCCCNc1cc(C(=O)O)cc(S(N)(=O)=O)c1Oc1ccccc1` the Potency was “inactive”.
In the case of `Clc1cccc(Cl)c1NC1=NCCN1`, the Potency is reported as “inactive”.
For `NCCCC(N)(C(=O)O)C(F)F` (centres undefined), the Potency was “inactive”.
In the case of `c1ccc([C@H]2CN3CCSC3=N2)cc1`, the Potency is reported as “inactive”.
For `O=NN(CCCl)C(=O)NCCCl`, the Potency was “inactive”.
With `CC(C)(C)NCC(O)c1ccc(O)c(CO)c1` (centres undefined) the Potency was “inactive”.
With `NS(=O)(=O)c1cc2c(cc1Cl)NC=NS2(=O)=O` the Potency was “inactive”.
For `N=c1nc(N2CCCCC2)cc(N)n1O`, the Potency was “inactive”.
With `Cc1ccccc1C(OCCN(C)C)c1ccccc1` (centres undefined) the Potency was “inactive”.
In the case of `CCCC(CCC)C(=O)O`, the Potency is reported as “inactive”.
For `CC(C[N+](C)(C)C)OC(N)=O` (centres undefined), the Potency was “inactive”.
For `O=C1CCC(N2C(=O)c3ccccc3C2=O)C(=O)N1` (centres undefined), the Potency was “inactive”.
With `CC(=O)Oc1ccccc1C(=O)O` the Potency was “inactive”.

Assay: Quantitative high throughput screen for delayed death inhibitors of the malarial parasite plastid, 48 hour incubation (AID 488752); note: nearly all actives have a fitted effect of over 65% in size
Conditions: Plasmodium falciparum growth; series mostly up to 28.7 µM
How it was run: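 One parasite generation (48 h, 37 C, 5% CO2) of luciferase-reporter P. falciparum in erythrocytes is run with test compound; decreased luminescence indicates inhibited growth.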
With `Nc1ccc(S(=O)(=O)Nc2ccnn2-c2ccccc2)cc1` the Potency was “inactive”.
With `O=c1[nH]cnc2[nH]ncc12` the Potency was “inactive”.
In the case of `Cc1[nH]c(=O)c(C#N)cc1-c1ccc2nccn2c1`, the Potency is reported as “inactive”.
In the case of `Cc1cn[nH]c1`, the Potency is reported as “inactive”.
In the case of `N[C@@H]1CONC1=O`, the Potency is reported as “inactive”.
In the case of `Cc1ccc(N(CC2=NCCN2)c2cccc(O)c2)cc1`, the Potency is reported as “inactive”.
With `CCN(CC)CCCC(C)Nc1ccnc2cc(Cl)ccc12` (centres undefined) the Potency was 165 nM (active).
In the case of `CNC[C@H](O)c1cccc(O)c1`, the Potency is reported as “inactive”.
For `CCn1cc(C(=O)O)c(=O)c2cc(F)c(N3CCNC(C)C3)c(F)c21` (centres undefined), the Potency was “inactive”.
In the case of `NC[C@H](O)c1ccc(O)c(O)c1`, the Potency is reported as “inactive”.
In the case of `Cc1[nH]c(=O)c(C#N)cc1-c1ccncc1`, the Potency is reported as “inactive”.
For `NC(=O)c1cnccn1`, the Potency was “inactive”.
With `CCCCNc1cc(C(=O)O)cc(S(N)(=O)=O)c1Oc1ccccc1` the Potency was “inactive”.
For `Clc1cccc(Cl)c1NC1=NCCN1`, the Potency was “inactive”.
With `NCCCC(N)(C(=O)O)C(F)F` (centres undefined) the Potency was “inactive”.
In the case of `c1ccc([C@H]2CN3CCSC3=N2)cc1`, the Potency is reported as “inactive”.
For `O=NN(CCCl)C(=O)NCCCl`, the Potency was “inactive”.
In the case of `CC(C)(C)NCC(O)c1ccc(O)c(CO)c1` (centres undefined), the Potency is reported as “inactive”.
With `NS(=O)(=O)c1cc2c(cc1Cl)NC=NS2(=O)=O` the Potency was “inactive”.
In the case of `N=c1nc(N2CCCCC2)cc(N)n1O`, the Potency is reported as “inactive”.
In the case of `Cc1ccccc1C(OCCN(C)C)c1ccccc1` (centres undefined), the Potency is reported as “inactive”.
In the case of `CCCC(CCC)C(=O)O`, the Potency is reported as “inactive”.
For `CC(C[N+](C)(C)C)OC(N)=O` (centres undefined), the Potency was “inactive”.
In the case of `O=C1CCC(N2C(=O)c3ccccc3C2=O)C(=O)N1` (centres undefined), the Potency is reported as “inactive”.
With `CC(=O)Oc1ccccc1C(=O)O` the Potency was “inactive”.
